Assay results taken from PubChem BioAssay AID602346 (Broad Institute, 2012).
Screen size: about 340,000 compounds; about 1,200 (0.35%) were called active. No stated cut-off is given here; in the data, active means inhibition above about 50% (passing the limit was not always enough); inconclusive means no clear call, values can overlap the other calls; inactive means below about 31%. The list comes from a sample in which actives are over-represented; it also holds similar structures and randomly drawn compounds.

assay: HIV Vif self-association inhibitors, primary screen, imaging, HEK293T, single point (AID 602346); settings: HEK293T cells, Vif self-association by quenched fluorescence, 24 h, at 7.49 µM, stronger effect = higher value

Row | Structure (SMILES) | inhibition
1 | CCOC(=O)C1=CCC(c2ccc(F)cc2)N(S(=O)(=O)c2ccc(C)cc2)C1 (stereo not given) | 24.4% (inactive)
2 | CSCCC(c1nnnn1Cc1ccccc1)N1CCN(C/C=C/c2ccccc2)CC1 (stereo not given) | -1.75% (inactive)
3 | COc1ccc(C2CC(c3ccccc3)=NN2C(=O)c2ccc(Cl)c([N+](=O)[O-])c2)cc1 (stereo not given) | 89.1% (active)
4 | CN(C)C(=O)CCc1ccc2c3c([nH]c2c1)[C@]1(C)[C@@H](C(=O)N2CCCCC2)C[C@H](CC(=O)NCCC2=CCCCC2)C(=O)N1CC3 | 71.8% (active)
5 | COC(=O)Nc1nc2ccc(Sc3ccccc3)cc2[nH]1 | 57% (active)
6 | CC(C)(C)NC(=O)COC(=O)c1cc(Br)ccc1Cl | -3.23% (inactive)
7 | CC(C)CC1C(=O)N(Cc2cn(Cc3ccco3)nn2)CCS(=O)(=O)N1Cc1ccc(-c2ccc(Cl)c(Cl)c2)cc1 (stereo not given) | 0.356% (inactive)
8 | CC(=O)NC(Cc1c[nH]c2ccccc12)C(=O)NCCc1ccccc1 (stereo not given) | 50.4% (active)
9 | COc1ccc(CC(NC(C)=O)C(=O)NC2CCN(C(=O)Nc3ccc(C#N)cc3)CC2)cc1OC (stereo not given) | -4.35% (inactive)
10 | COc1ccc(-c2ccc(C(=O)NCCN3CCOCC3)c3occc23)c(C)c1 | -8.68% (inactive)
11 | COc1cc(OC)cc(C(=O)N[C@H](C(=O)NNC(=O)c2ccc(Br)cc2)C(C)C)c1 | 1.45% (inactive)
12 | Cc1cc(C)cc(C(=O)NCCN2CCOCC2)c1 | -5.07% (inactive)
13 | CC(Oc1cccc(NC(=O)c2cccs2)c1)C(=O)c1ccccc1 (stereo not given) | 12.5% (inactive)
14 | CCN(CC)S(=O)(=O)c1ccc2c3c(cccc13)C(=O)S2 | -0.161% (inactive)
15 | CC(=O)NC1CCN(CC(=O)Nc2nccs2)CC1 | 4.49% (inactive)
16 | Cc1ccc(C)c(N2CCN(S(=O)(=O)c3c(C)[nH]c(C)c3C(=O)N3CCCC3)CC2)c1 | 1.25% (inactive)
17 | COc1ccc(CC(NC(C)=O)C(=O)N2CCN(C(=O)Nc3cccc(Cl)c3)CC2)cc1OC (stereo not given) | 50.1% (active)
18 | NC(Cc1ccc(F)cc1)c1csc(Nc2nncc3ccccc23)n1 (stereo not given) | -17.9% (inactive)
19 | COc1ccc(C(=O)N[C@H](C(=O)NCc2ccccc2)C(C)C)cc1 | 4.63% (inactive)
20 | CCc1nc2ccc(C(=O)NCc3ccc(OC)cc3)cn2c1N(CC)Cc1cccc(Br)c1 | 4.42% (inactive)
21 | COc1ccc(/C=C/C(=O)c2c(O)cc(OC)cc2OC)cc1 | -16.7% (inactive)
22 | FC(F)(F)c1nnc2ccc(N3CCN(c4ccccc4)CC3)nn12 | 19.6% (inactive)
23 | COc1cc(NC(=O)c2ccccc2)c(OC)cc1NC(=O)Cc1ccccc1 | -4.83% (inactive)
24 | COc1ccc(C(C#N)=C2C=CC(=NO)c3ccccc32)cc1 | 24.3% (inactive)
25 | O=C(c1ccco1)N1CCN(C(=O)C2c3ccccc3Oc3ccccc32)CC1 | 2.39% (inactive)
26 | O=C(COC(=O)/C=C/c1ccc(Br)o1)Nc1cccc(S(=O)(=O)N2CCOCC2)c1 | 72.1% (active)
27 | COc1ccc(/C=C(\C#N)c2c[nH]c3ccccc23)cc1 | 52.1% (active)

Row | Structure (SMILES) | inhibition
28 | CCN(CC)CCCC(C)n1c2nc(=O)[nH]c(=O)c-2nc2cc(Cl)ccc21 (stereo not given) | 128% (active)
29 | C[C@@H]1CN([C@@H](C)CO)S(=O)(=O)c2ccc(C#Cc3cccc(F)c3)cc2O[C@H]1CN(C)S(=O)(=O)c1cn(C)cn1 | -26.5% (inactive)
30 | COC(=O)c1ccc(NCc2cc(O)ccc2O)cc1 | 101% (active)
31 | CC(C)=CCc1c(O)c(CC=C(C)C)c2occ(-c3ccc(O)cc3)c(=O)c2c1O | 6.99% (inactive)
32 | COc1ccc(C2=NN(C(=O)c3cccnc3)C(c3ccccc3)C2)cc1 (stereo not given) | -3.05% (inactive)
33 | COc1cccc(NC(=O)CSc2nnc(Cc3ccc(OC)c(OC)c3)o2)c1 | 60.1% (active)
34 | Cn1c(N)cc(-c2ccc(F)cc2)c(C#N)c1=O | -9.36% (inactive)
35 | Cc1nc2c(OCc3cccc(Cl)c3)cccn2c1N(C)CC1CC1 | -11.2% (inactive)
36 | CN1CCN(/N=C/c2ccc(-c3ccc([N+](=O)[O-])cc3)o2)CC1 | -7.47% (inactive)
37 | Nc1nnc2c(C(F)(F)F)nc3ccccc3n12 | 44% (inactive)
38 | CC(CN1CCOCC1)OC(=O)c1ccc(Cl)cc1Cl (stereo not given) | 4.38% (inactive)
39 | COc1ccc(C(=O)N2CCCCC2c2cc(C(=O)Nc3ccccc3)no2)cc1 (stereo not given) | 13.8% (inactive)
40 | COc1ccc(Cc2nnc(SCC(=O)Nc3ccc(C)c(C)c3)o2)cc1OC | 3.15% (inactive)
41 | COc1ccc(-c2cc(NC=O)c3ncc(-c4cc(OC)c(OC)c(OC)c4)n3c2)c(OC)c1 | 21.8% (inactive)
42 | CNc1cncc(-c2ccc(NS(C)(=O)=O)cc2)n1 | 21.1% (inactive)
43 | NCCCNC(=S)NCCCN(Cc1ccc(Cl)cc1)c1ccc(Br)cn1 | -10.7% (inactive)
44 | COc1ccc(-c2nn(-c3ccccc3)cc2/C=C\C(=O)N2CCOCC2)cc1[N+](=O)[O-] | 1.35% (inactive)
45 | COCOCCn1cc(CN2CCS(=O)(=O)N(Cc3ccc(-c4ccc(OC)cc4)cc3)C(CC(C)C)C2=O)nn1 (stereo not given) | 1.43% (inactive)
46 | CCCCCCNC(=O)O[C@H]1CN(C(=O)OC(C)C)N(C(=O)OC(C)C)[C@@H]2CN(S(=O)(=O)c3ccc(C)cc3)C[C@]12O | -2.14% (inactive)
47 | CCOP(=O)(OCC)C(Cc1ccccc1)N=C(c1ccccc1)c1ccccc1 (stereo not given) | -3.63% (inactive)
48 | CC(C)(C)n1nc(Cc2cccc3ccccc23)c(C#N)c1N | 13.5% (inactive)
49 | O=C(O)c1ccc(N/N=C/c2cn(-c3ccccc3)nc2-c2cccs2)cc1 | -6.33% (inactive)
50 | COc1ccc(CNC(=O)[C@H](Cc2c[nH]c3ccccc23)NC(C)=O)cc1OC | -6.67% (inactive)
51 | Cc1ccc(NC(=O)Cn2sc3ccccc3c2=O)cc1 | 4.93% (inactive)
52 | CCC(=O)Nc1ccc(S(=O)(=O)Nc2c(NC)c3ccccc3oc2=O)cc1 | -6.99% (inactive)
53 | COc1ccc(CC(NC(C)=O)C(=O)NC2CCN(C(=O)C3CC3)CC2)cc1OC (stereo not given) | -0.652% (inactive)
54 | Cc1cccnc1C(NC(=O)C1CCN(Cc2ccc(Cl)c(Cl)c2)CC1)c1ccc(Cl)cc1 (stereo not given) | 11.5% (inactive)

Row | Structure (SMILES) | inhibition
55 | COc1ccc(C2C(C(C)=O)=C(O)C(=O)N2CCc2c[nH]c3ccccc23)cc1 (stereo not given) | -11.5% (inactive)
56 | COc1ccc(C(NC(=O)C2CCN(CCCc3ccccc3)CC2)c2cccs2)cc1 (stereo not given) | 14.2% (inactive)
57 | COC(=O)c1ccc(COc2ccc(/C=N/NC(=O)C(=O)Nc3ccc(OC)cc3)cc2OC)o1 | 4.89% (inactive)
58 | CN(C)C(=S)Nc1ccc(Br)cc1Cl | 1.91% (inactive)
59 | CC(C)c1cccc(-c2csc(C(O)c3ccccc3)n2)c1 (stereo not given) | -7.2% (inactive)
60 | COc1cc(Cn2c3ccc(NC(=O)CC(C)c4ccccc4)cc3c(=O)n2C)ccc1F (stereo not given) | -4.26% (inactive)
61 | Nc1c(N(Cc2ccco2)C(=O)c2cccc(F)c2)c(=O)[nH]c(=O)n1Cc1ccccc1 | 6.01% (inactive)
62 | CC(C)c1cc(N=O)cc(C(C)C)c1O | 3.46% (inactive)
63 | CCOc1ccccc1NC(=O)Cn1nnc(C(=O)NCc2cccs2)c1N | 62.1% (active)
64 | COc1ccc(O)c(C(=O)c2cnc3c(c2)c(-c2ccc(F)cc2)c(C#N)c(=O)n3C)c1 | 1.06% (inactive)
65 | COc1ccccc1CNC(=O)c1cc(-c2cc(Cl)ccc2C)n[nH]1 | 20.2% (inactive)
66 | C#Cc1cc(N2CCN(C(=O)c3ccoc3)CC2)n2nc(-c3cccc(Cl)c3)cc2n1 | -5.39% (inactive)
67 | CCCNC(=O)C1(C)CCN(Cc2ccc(Cl)c(Cl)c2)C1 (stereo not given) | 3.78% (inactive)
68 | COc1cc(OC)cc(C(=O)N[C@H](C(=O)Nc2nc3ccccc3[nH]2)C(C)C)c1 | 116% (active)
69 | COc1ccc(C(c2nnnn2C2CCCC2)N2CCN(C/C=C/c3ccccc3)CC2)cc1 (stereo not given) | 16.8% (inactive)
70 | C#Cc1ccc(NC(=O)C2(C)CCN2C(=O)Cc2ccc(-c3ccccc3)cc2)cc1 (stereo not given) | -14.6% (inactive)
71 | CCN(CC)CCn1c2ccc(Cl)cc2c2nc(C)sc21 | 16.1% (inactive)
72 | CC(C)N(C(=O)[C@H]1C[C@H](CC(=O)NCCC2=CCCCC2)C(=O)N2CCc3c([nH]c4cc(CCC(=O)N(C)C)ccc34)[C@]12C)C(C)C | 0.666% (inactive)
73 | CCCCC(=O)N(C)c1c(CC)nc2c(OCc3ccc(Cl)cc3Cl)cccn12 | 1.33% (inactive)
74 | COc1ccc(NC(=O)ON=C2c3ccccc3-c3ccccc32)cc1 | -9.14% (inactive)
75 | CC[C@]1(O)C[C@@H]2CN(CCc3c([nH]c4ccccc34)[C@@](C(=O)OC)(c3cc4c(cc3OC)N(C)[C@H]3[C@@](O)(C(=O)OC)[C@H](OC(C)=O)[C@]5(CC)C=CCN6CC[C@]43[C@@H]65)C2)C1 | 79.8% (active)
76 | COc1ccc(-c2nc3cc(C)ccn3c2NC2CCCCC2)cc1SC1CCCCC1 | -0.392% (inactive)
77 | CCOC(=O)c1nc(Nc2ccc(C(=O)OC)cc2)c2ccccc2n1 | 99.4% (active)
78 | O=C(COC(=O)c1ccccc1)Nc1cccc(S(=O)(=O)N2CCOCC2)c1 | 6.23% (inactive)
79 | CC(C)Nc1nc(NCCOc2ccccc2Cl)c2sccc2n1 | -13.3% (inactive)
80 | O=C(NCc1cccnc1)Nc1cccc(NC(=O)NCc2cccnc2)c1F | 56% (active)
